Bioassay records: PubChem, National Center for Advancing Translational Sciences (NCATS)
A selection: hits, their analogues and other compounds. The true share with any hit is near 2.9%.
TRPML1 ag = human mucolipin-1 channel agonism. Q9GZU1. TRPML1-expressing cells, Ca2+ dye fluorescence, FDSS. activation, % (test concentration not listed). 410,000 tested, 0.12% active; in the data active = activation above about 50%; inconclusive = mostly about 30% to 49%; also: 0% is about no effect
Target sequence (Q9GZU1 whole entry, looked up): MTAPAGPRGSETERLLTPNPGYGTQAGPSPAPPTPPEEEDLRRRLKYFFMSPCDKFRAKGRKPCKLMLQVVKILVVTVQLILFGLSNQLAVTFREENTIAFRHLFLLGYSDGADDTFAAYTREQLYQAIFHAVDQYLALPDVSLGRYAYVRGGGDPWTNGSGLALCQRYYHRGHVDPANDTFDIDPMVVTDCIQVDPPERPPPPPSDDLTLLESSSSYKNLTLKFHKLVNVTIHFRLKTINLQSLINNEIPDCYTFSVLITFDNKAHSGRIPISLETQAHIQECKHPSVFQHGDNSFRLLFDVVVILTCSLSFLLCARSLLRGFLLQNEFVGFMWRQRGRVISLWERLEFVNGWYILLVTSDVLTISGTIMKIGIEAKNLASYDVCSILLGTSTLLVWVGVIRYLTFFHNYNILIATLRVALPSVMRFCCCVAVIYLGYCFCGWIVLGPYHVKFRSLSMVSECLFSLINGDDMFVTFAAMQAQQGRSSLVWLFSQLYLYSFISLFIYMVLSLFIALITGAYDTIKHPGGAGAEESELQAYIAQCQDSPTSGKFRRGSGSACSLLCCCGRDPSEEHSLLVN
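Cells: TRPML1-DL, 1X Tet inducer, ~16 h at 37 degrees C/5% CO2. Dye: ABD Ca8 no-wash + quencher, 45-90 min RT. Read: 10 s baseline, compound add, 110 s agonist phase; 54-4 EC80 (4uM final), 110 s antagonist phase.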
D3 antag = antagonists of human D3 dopamine receptor. max response, negative = inhibition, %. AID 652054. 360,000 tested, 2.5% active. D3R cells, DiscoveRx beta-arrestin luminescence, antagonist mode; stronger effect = lower value. P35462; in the data active = max response below about -50%; inconclusive = no clear call, values can overlap the other calls; also: % is scaled to controls: 0 for no effect and ±100 for the full control effect
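Cells plated overnight at 1500 cells/well, then exposed to library compounds with dopamine controls for 90 minutes at 37 degrees C. DiscoveRx reagent added for 30–60 minutes at room temperature; luminescence read, quantitative HTS format.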
TRPML1 blocker = human mucolipin-1 channel inhibition | 390,000 tested, 0.02% active | TRPML1-inducible cells, Ca2+ dye fluorescence, FDSS; stronger effect = lower value; inhibition of EC80 agonist-evoked calcium signal | activity change, negative = inhibition, % (no concentration beside the values) | Q9GZU1 | AID 624415; in the data active = activity change below about -50%; inconclusive = between about -30% and that limit;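 also: stimulus is agonist 54-4 at its EC80 concentration; % is scaled to controls: 0 for no effect and ±100 for the full control effect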
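TRPML1-DL cells, Tet-induced overnight (~16 h, 37 °C) at 1,500 cells/well, were loaded with Ca8 no-wash dye plus quencher for 45-90 min at room temperature. Compounds were pinned during FDSS kinetic reading; agonist 54-4 at EC80 (4 uM final) then added.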
DRD3 agonist = agonists of human D3 dopamine receptor. D3R DiscoveRx beta-arrestin cells, luminescence, 90 min. max activation, %. 410,000 tested, 0.58% active. AID 652048; in the data active = max activation above about 30%; also: 0% is about no effect
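Agonist-mode cell screen: cells plated at 1500/well and incubated overnight at 37 °C, then exposed to library compounds for 90 min at 37 °C. Detection reagent was added for 30–60 min at room temperature, and luminescence was read.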
The depositor's hits bear a star; u = inconclusive; x = not tested or not shown.

SMILES | TRPML1 ag | D3 antag | TRPML1 blocker | DRD3 agonist
CCCCCCc1cc2cc(-c3cn4c(n3)sc3cc(OC)ccc34)c(=O)oc2cc1O | 3 | x | -71* | 5
CC(C)(C)CNC(=O)c1cccc2c1C(=O)c1ccc(N3CCCC3)cc1S2(=O)=O | 19 | 70 | -7 | 23
CC1CCCN(CCCNC(=O)c2ccc3c(c2)N(Cc2ccc(F)cc2)C(=O)c2ccccc2S3=O)C1 (stereo not given) | 3 | -82* | 11 | -20
CN(C)c1ccc(/C=C2\C=Cc3ccccc32)cc1N | 0 | x | x | x
O=C(Cn1nc2ccccc2n1)N/N=C/c1cc(Cl)cc([N+](=O)[O-])c1O | 0 | -83* | 2 | -16
COc1ccc(N2CCN(C(=O)CSc3nnc4c5cc(C)ccc5n(C)c4n3)CC2)cc1 | 1 | 21 | -6 | 43*
O=C(c1ccco1)c1nc2c(n1O)CCCCC2 | 1 | 25 | -8 | 13
CN(C)S(=O)(=O)c1ccc(Cl)c(C(=O)NC2CCN(Cc3ccccc3)C2)c1 (stereo not given) | 0 | -59* | 15 | -13
S=C(Nc1ccccc1)NC1CCN(Cc2ccccc2)CC1 | 2 | -77* | 2 | -19
NC(=O)c1ccc(NC(=O)CN2CCN(C(=O)c3ccco3)CC2)cc1 | 0 | 8 | 18 | 14
O=S1(=O)CCOC[C@H](c2ccccc2)N1Cc1ccc(Cl)c(Cl)c1 | 0 | x | x | x
CCCCOc1ccc(CC(=O)N(C)O)cc1 | -1 | x | x | x
C[C@@H](Nc1nc(Cl)nc2nc[nH]c12)c1ccccc1 | 0 | x | x | x
N#Cc1ccccc1Cn1c(=O)n(CCCC(=O)NCc2ccccc2Cl)c(=O)c2ccccc21 | 1 | x | -24 | 7
Cc1cc(Sc2ccc([N+](=O)[O-])cn2)ccc1Br | 1 | -20 | 16 | 3
O=C(Nc1ccccc1)Nc1nnc([C@@H]2C[C@H](O)[C@@H](CO)O2)s1 | 0 | -68* | x | -12
Cc1cccc(C)c1NC(=O)c1nc(S(=O)(=O)Cc2ccccc2)ncc1Cl | 0 | -64* | -5 | -23
Cc1noc(C)c1COc1ccc(C(=O)O)cc1 | 0 | -16 | -20 | 33*
CN1C(=O)c2ccccc2Sc2ccc(NC(=O)COc3ccc(F)cc3)cc21 | 2 | x | 30 | -3
Cc1ccc(-n2cccn2)c(CN2CCCC(C(=O)c3ccc4c(c3)OCO4)C2)c1 (stereo not given) | 0 | -63* | 2 | -32
CCN(CC)CCCNC(=O)/C(=C\c1cccn1C)NC(=O)c1cccs1 | 0 | -23 | -7 | -4
CC1(Oc2ccc(-n3ccnc3)cc2)CCN(Cc2cccn2-c2nccs2)C1 (stereo not given) | 0 | 0 | x | 56*
Cc1cc(C)c(CN2CCN(C(=O)CC[C@H]3O[C@@H](n4ccc(=O)[nH]c4=O)[C@H](O)[C@@H]3O)CC2)c(C)c1 | 0 | -69* | -2 | -13
Oc1c(Br)cc(Br)cc1C=Nc1ccc2c(c1)OCCO2 | 2 | -64* | -5 | -12
O=C(CCc1nc2ccccc2c(=O)[nH]1)Nc1ccc(F)cc1 | 2 | -54* | -14 | -3
SMILES | TRPML1 ag | D3 antag | TRPML1 blocker | DRD3 agonist
Oc1c(CN2CCOCC2)cc(CN2CCOCC2)c(O)c1CN1CCOCC1 | 0 | 8 | 5 | -1
COc1ccc(C(=O)N2CCCC(N3CCN(c4ccccc4F)CC3)C2)c(OC)n1 (stereo not given) | 1 | -20 | 23 | 38*
CC(C)(C)n1ncc2c(=O)n(Cc3ccc(C#N)cc3F)cnc21 | 0 | x | 23 | x
CC1(C)CC(=O)c2cc(-c3nc(-c4ccc(Cl)cc4)cs3)c(=O)n(-c3cccc(F)c3)c2C1 | 2 | x | -24 | -8
Cc1ccc(NC(=O)C2CCCN(c3cnccn3)C2)cc1Cl (stereo not given) | 5 | x | 36 | 3
Cc1ccc(OCCOCCN2CCCCC2)c([N+](=O)[O-])c1 | -1 | -17 | 10 | -11
CC1CCN(S(=O)(=O)c2ccc3c(c2)C(=NO)c2cc(S(=O)(=O)N4CCC(C)CC4)ccc2-3)CC1 | 0 | 8 | -2 | 55*
CCc1nn2c(=O)cc(COC(=O)c3cccs3)nc2s1 | 1 | x | -18 | 7
COc1ccc(OC)c(-c2cc(C(=O)Nc3c(C)nn(Cc4ccc(C)cc4)c3C)no2)c1 | 1 | x | -7 | 35*
COc1cccc(NC(=O)CC(C)S(=O)(=O)c2ccc3c(c2)NC(=O)CO3)c1 (stereo not given) | 3 | x | -11 | 2
Cc1cc(C)c(S(=O)(=O)NCc2csc(-c3ccccc3)n2)c(C)c1 | 2 | x | 0 | -3
CC[C@@H](C)CCCCC(=O)N[C@H](CCN)C(=O)N[C@@H](C(=O)N[C@H](CCN)C(=O)N[C@@H]1CCNC(=O)C([C@@H](C)O)NC(=O)[C@@H](CCN)NC(=O)[C@@H](CCN)NC(=O)[C@@H](CC(C)C)NC(=O)[C@@H](Cc2ccccc2)NC(=O)[C@@H](CCN)NC1=O)[C@@H](C)O (stereo not given in full) | x | x | x | 7
